Here are results for 31 compounds from ChEMBL document CHEMBL3988442, “University of Dundee, Small-Polar-MMV Screening Library” (2021).

The whole screen tested about 48,000 compounds, of which about 13,000 (27%) showed an effect of 50% or more. This is one part of the list.

The subject of this experiment is Wolbachia pipientis. The experiment is described as follows: Anti-Wolbachia Cell-Based Screen. It counts as functional. Details: scale not given: in the data most compounds retested in dose-response had high values. The conditions noted are these: 5 µM.
On to `O=C(NC[C@]12COC[C@H]1CN(Cc1cccc(F)c1)C2)c1ccco1`, for which the “Percent Effect” value is listed as 10.17%.
In the case of `Cc1ccc([C@@H]2CN(C(=O)c3cccnn3)C[C@H]2NC(=O)C2CC2)cc1`, the “Percent Effect” value is recorded as 2.45%.
As to `CCN(Cc1ccco1)C(=O)NCc1nnc2n1CCCCC2`, the “Percent Effect” value is on record as 0.3449%.
As for `O=C(Nc1ccccc1)C1CN(CC2CC2)CC12CCOCC2.O=C(O)C(F)(F)F` (stereo unspecified), the “Percent Effect” value is on record as -9.303%.
For `CCOCC1COCCC12CCN(C(=O)C1=CCCCC1)CC2` (stereo unspecified), the “Percent Effect” value is 5.493%.
As to `CC(C)Cn1nnnc1SC(C(=O)NCc1cccnc1)C(C)C` (stereo unspecified), the “Percent Effect” value came out at 111.1%.
Next, `CC(C)N(CC(=O)O)Cc1cccc(Br)c1.Cl`: -4.939%; `CCNC(=O)N1CCC2(CC1)CCn1c(-c3ccccc3)cnc12`: -10.02%.
On to `COCCCn1nnc(C2(NC(=O)c3ccccc3)CCCC2)n1`, for which the “Percent Effect” value was -42.57%.
`O=C(Nc1cn[nH]c1)c1ccc(O)nc1`: the “Percent Effect” value is on record as -8.814%.
Take `CCC(CO)N(Cc1ccco1)C(=O)c1ccccc1SC` (stereo unspecified): the “Percent Effect” value is -1.914%.
For the compound `CCc1nnc2n1CCN(C(=O)c1cnc3c(cnn3C(C)C)c1)C2`, the “Percent Effect” value was determined as -2.522%.
Turning to `O=C(NCCN1CCOCC1)c1cc(-c2ccc(Cl)s2)[nH]n1`, the “Percent Effect” value was 11.57%.
`Cc1cc(N(C)C)nc(C2CCCN2)n1.Cl.Cl` (stereo unspecified): the “Percent Effect” value was found to be 137.4%.
For `COc1ccccc1CN(C)C(=O)c1cc(CN2CCC(O)CC2)on1` the value was -15.1%.
Regarding `Cc1ccc(C(=O)N(C)CC(=O)N2CCCC2)c(C)c1`, the “Percent Effect” value is -3.926%.
On to `NC(=O)c1cccc(CCNC(=O)N2Cc3ccccc3C2)c1`, for which the “Percent Effect” value turned out to be 2.881%.
Take `Cc1nn(C)c(C)c1C1CCCN1CCOc1ccccc1C#N` (stereo unspecified): the “Percent Effect” value was -7.684%.
Next, `COc1cc(N2CCc3ncnc(-c4cnn(C)c4)c3CC2)ncn1`: -4.032%.
Regarding `Cc1cc(=O)c(C(=O)N2CCC(C(O)Cc3ccccc3)CC2)c(C)[nH]1` (stereo unspecified), the “Percent Effect” value came to 97.46%.
Regarding `Cn1nnc2c1C(COCC1CC1)CN(C(=O)[C@H]1CCCO1)C2` (stereo partly specified), the “Percent Effect” value is 10.79%.
In the case of `CCOc1ccc(C(=O)N2CCN(c3nccn3C)CC2)cc1.Cl`, the “Percent Effect” value worked out at 123.5%.
Next, `O=C(NCc1ccnc(O)c1)NCC1CCCC1`: -3.505%; `O=C1CC2(CCN(C(=O)c3ccc4c(c3)CCCO4)C2)C(=O)N1` (stereo unspecified): -2.87%; `CC(=O)N1CCOC2(CCN(C(=O)C3CC3)CC2)C1`: 104.2%.
For `CN1CCC(N2CCC(CN(Cc3ccncc3)C3CCC3)CC2)CC1` the value was 7.68%.
With `Cc1nc(CN(C)C2CCN(Cc3ccc(Cl)s3)C2)no1` (stereo unspecified), the “Percent Effect” value was determined as 99.87%.
For `CCNC(=O)N1CC2=CC(C)(C)COc3ccc(OC)c(c32)C1` the value was 61.47%; for `O=C(O)[C@]12CCCN(Cc3ccncc3)[C@@H]1CCN(c1cnccn1)C2`, 15.13%.
Consider `Cc1ccc([C@@H]2CN(C(=O)c3cc(C)n[nH]3)C[C@H]2NC(=O)C2CC2)cc1`, for which the “Percent Effect” value was 4.814%.
As for `CC(C)Cc1cc(C(=O)NCC2CCN(c3ccccc3F)C2)on1` (stereo unspecified), the “Percent Effect” value is on record as -10.11%.
